Reference: PubChem BioAssay AID1490 (National Center for Advancing Translational Sciences (NCATS), 2009)
Hit rate of the full screen: of about 310,000 compounds, about 11,000 (3.5%) were called active. About 4% were inconclusive and are not listed. The call rests on the fitted dose curve; in most records, active means well fitted inhibition curve with a large enough effect; inconclusive means small, poorly fitted or top-dose-only effect, or another doubt; inactive means no such curve, though single readings can be large or run the other way. This excerpt belongs to a sample that is enriched for actives.

biological target: 4'-phosphopantetheinyl transferase ffp (Bacillus subtilis) (UniProt Q9F4F7); assay: qHTS Assay for Inhibitors of Bacillus subtilis Sfp phosphopantetheinyl transferase (PPTase); conditions: Biochemical Sfp PPTase activity;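 further: the enzyme is Sfp with the accession as filed and its product quenches rhodamine fluorescence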;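 on Largest response in the series, negative = inhibition: 0% = enzyme reaction without inhibitor and -100% = no enzyme wells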
Method in brief: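 Sfp 15 nM + cpd, 15 min RT; start w/ rhodamine-CoA 5 uM, BHQ-2-YbbR 12.5 uM (final); 50 mM Hepes pH 7.6, 10 mM MgCl2, 0.01% NP-40, 0.01% BSA; read 525/598 nm at 0 and 30 min.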
Potency means the concentration at half of the fitted maximal effect.

Potency, active:
CC/C(C)=N/Nc1nc2sc3c(c2c(=O)[nH]1)CC(C)(C)OC3 39.8 µM
Cc1ccc(C(=O)NNc2ncnc3ccccc23)cc1 70.8 µM
NC(=S)c1ccc(C(N)=S)o1 56.2 µM
CCCCOC(=O)CNc1nnc(SCC(=O)OCC)[nH]c1=O 20 µM
O=C(NC(Cc1c[nH]c2ccccc12)C(=O)O)/C(=C/c1ccco1)NC(=O)c1ccccc1 (stereo not drawn) 44.7 µM
N=c1n(CCc2ccccc2)c2ccccc2n1Cc1ccccc1F 50.1 µM
Cn1c(CC(=O)Nc2ccccc2)nnc1SCC(=O)c1ccccc1 35.5 µM
CN(C)c1nc(=Nc2cccc(Cl)c2)ss1 10 µM
CCC(CC)c1nnc(NC(=O)/C=C/c2ccco2)s1 56.2 µM
Cc1cc(C)nc(NNC2=CC(=O)CC(C)(C)C2)n1 22.4 µM
O=C(CN1CCN(c2ccc(O)cc2)CC1)Nc1cc(S(=O)(=O)N2CCOCC2)ccc1Cl 79.4 µM

Largest response in the series, negative = inhibition, inactive:
CC(=O)Nc1cccc(C(=O)OCN2C(=O)c3ccccc3C2=O)c1 7.23%
O=C(NCc1ccco1)/C(=C/c1ccco1)NC(=O)c1ccccc1 -7.6%
COc1cc(CN2CC(C)CC(C)C2)cc([N+](=O)[O-])c1O (stereo not drawn) -8.11%
CCCCC/C=C\C[C@H](O)/C=C/C=C/C=C/[C@@H](O)CCCC(=O)O 6.53%
CCOc1ccc(N(CC(=O)Nc2ccccc2F)S(=O)(=O)c2c(C)[nH]c(=O)[nH]c2=O)cc1 9.89%
O=C(Nc1nnc(S(=O)(=O)N2CCOCC2)s1)c1cccc(Br)c1 19.1%
COc1ccccc1CN1CCN(C(c2ccccc2)c2ccccc2)CC1 -9.22%
COc1cccc(CCNC(=O)c2cccc(NC(=O)C3=C(C)OCCS3)c2)c1 3.98%
COc1ccc(C(=O)Nc2cc(C)c(NC(=O)c3ccccc3OC)cn2)cc1 -0.964%
COc1ccc(N2C(=O)CC(SC(C)C)C2=O)cc1 (stereo not drawn) 7.97%
O=C(c1ccc(Cn2cc([N+](=O)[O-])cn2)o1)N1CCCC1 5.1%
COc1ccc(C(=O)c2c(C)c(CCC#N)n3ccccc23)c(OC)c1 0.761%
O=C(NCc1ccccc1)C(c1cccnc1)N(C(=O)c1csnn1)c1ccc(F)cc1 (stereo not drawn) 19.5%
CC(=O)c1ccc(NC(=O)c2cc(-c3cccs3)on2)cc1 1.32%
Cc1cc(C)c(NC(=O)CN2CCCCCC2)c(C)c1 -2.37%
S=C(NCc1ccco1)NCc1ccccc1Cl 8.59%
CC(C)c1nnc(NC(=O)CCC(=O)N2CCN(c3cccc(Cl)c3)CC2)s1 0.428%
COc1ccc(N(CC(=O)NCC2CCCO2)C(=O)CCC(=O)Nc2nccs2)c(OC)c1 (stereo not drawn) 26.6%
CC(=O)Nc1cccc(C(=O)Nc2nc(C)cs2)c1 -6.97%
NS(=O)(=O)c1ccccc1NC(=O)c1c(O)c2ccccc2[nH]c1=O -6.41%
O=C(Cc1ccc(Cl)cc1)NC1CCS(=O)(=O)C1 (stereo not drawn) 11.6%
O=C(O)CN1c2cccc3cccc(c23)S1(=O)=O -16.8%
COc1cc(C2/C(=C(\O)c3ccc4c(c3)CC(C)O4)C(=O)C(=O)N2c2nnc(C)s2)cc(OC)c1OC (stereo not drawn) -19.8%
COc1ccc(-c2c3c(=O)n(C)c(=O)n(C)c3cn2-c2cccc(OC)c2)cc1 3.62%
CN1CCN(Cc2c(C(=O)N3CCc4ccccc4C3)nc3ccc(Cl)cn23)CC1 -5.24%
COc1ccccc1C(=O)NNC(=O)CCN1C(=O)/C(=C\c2ccccc2)SC1=S -10.5%
O=C1c2ccccc2C(=O)N1c1cccc2ccccc12 4.99%
CCNC(=O)N1CCCC(C(=O)c2ccc(-c3ccccc3)cc2)C1 (stereo not drawn) 4.19%
O=C(Cc1ccc(Cl)cc1)NC(=S)Nc1ccccc1O 12.4%
FC(F)Oc1ccc(NC(=S)NCc2ccco2)cc1Cl -3.21%
COc1ccccc1CCNC(=O)C1CCN(C(=O)/C=C/c2ccccc2)CC1 -8.37%
CSc1cc(C)[nH]c(=O)n1 7.92%
COc1cc2c(cc1OC)[C@@H](Cc1cc(OC)c(OC)c(OC)c1)[N+](C)(CCCOC(=O)CC/C=C/CCC(=O)OCCC[N+]1(C)CCc3cc(OC)c(OC)cc3[C@H]1Cc1cc(OC)c(OC)c(OC)c1)CC2 (stereo partly drawn) -3.12%
CCn1cc(S(=O)(=O)c2cccc(C)c2)c(=O)c2cc(F)c(N3CCN(C)CC3)cc21 4.71%
Cc1cc(C)n(-c2ccc(Cl)c(C(=O)O)n2)n1 -14.9%
CC1C(=O)Nc2ccccc2N1C(=O)c1ccc(F)cc1F (stereo not drawn) 9.39%
CC(C)(C)C(=O)NC(NC(=S)Nc1ccc(S(N)(=O)=O)cc1)C(Cl)(Cl)Cl (stereo not drawn) 7.73%
